Assay results published in the supplement of paper PMC10849652.
The full data set covers some 7,900 targets. This sample favours those with a hit. About 0.6% of all pairs of compound and target were hits.

Assays:
Assay in all cases: log2 fold change, soluble protein after heating vs DMSO (PISA); higher = thermal stabilisation; K562 cells, 10 uM, 30 min; active = over 0.2 and 3.5 SD of the protein, either way, in both replicates (recomputed)
erlotinib = compound: C#Cc1cccc(Nc2ncnc3cc(OCCOC)c(OCCOC)cc23)c1 [erlotinib]
Outline: (§1)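 Quantification of soluble protein used TMTpro 16plex LC-MS/MS, with channel sums equalised. Samples were the supernatant after 21,000xg for 90 min of pooled aliquots from K562 cells (2×10^6 cells/mL) treated with 10 μM compound for 30 min, heated for 3 min over 48°C-58°C, and extracted in PBS with 0.5% NP-40 at 4°C. Values, from duplicates, describe thermal stability against control samples on a log2 fold-change scale.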

[1] = compound: C/C(=N\NC(=O)C1=CC(=CC=C1)S(=O)(=O)N2CCOCC2)/C3=C(C=CC(=C3)Cl)O
Outline: as §1

[2] = compound: C1=CC(=C(C=C1Cl)C2=NC3=NC=CN=C3C(=N2)NC4=CC=NC=C4)F
Outline: as §1

[3] = compound: C1=CC(=CC=C1C2=NC3=C(N2)C=C(C=C3)C(=O)N)OC4=CC=C(C=C4)Cl
Outline: as §1

[4] = compound: C1=CC2=C(C=CC(=C2)/C=C\3/C(=O)NC(=NCC4=CC=CS4)S3)N=C1
Outline: as §1

[5] = compound: C1=CC2=NC=CN=C2C=C1/C=C/3\C(=O)NC(=O)S3
Outline: as §1

[6] = compound: C1=CC=C(C=C1)C2=NC(=C(N2)C3=CC=NC=C3)C4=CC(=C(C=C4)Cl)O
Outline: as §1

[7] = compound: C1=CC=C2C(=C1)C3=NNC4=CC=CC(=C43)C2=O
Outline: as §1

[8] = compound: C1CCN(C1)C(=O)NC2=CC=CC(=C2)NC3=NC=C(C(=N3)NCCC4=CN=CN4)Br
Outline: as §1

[9] = compound: C1CN(CCC1(CC2=CC=C(C=C2)Cl)N)C3=NC=NC4=C3C=CN4
Outline: as §1

Measured: log2 fold change

TBCD (UniProt Q9BTW9)
inactive: erlotinib 0.022 | [1] 0.06 | [2] 0.059 | [3] 0.022 | [4] 0.069 | [5] 0.029 | [6] -0.025 | [7] -0.01 | [8] -0.016 | [9] -0.021

TBC1D20 isoform 3 (UniProt Q96BZ9)
inactive: erlotinib 0.022 | [1] 0.195 | [2] 0.094 | [3] 0.083 | [4] 0.047 | [5] -0.015 | [6] -0.048 | [7] -0.048

TLK1 (UniProt Q9UKI8)
inactive: erlotinib 0.012 | [1] 0.038 | [2] 0.041 | [3] -0.012 | [4] 0.042 | [5] 0.005 | [6] 0.01 | [7] -0.034 | [8] -0.032 | [9] -0.014

SMARCA4 (UniProt P51532)
inactive: erlotinib 0.02 | [1] 0.073 | [2] 0.032 | [3] 0.102 | [4] 0.035 | [5] -0.001 | [6] -0.096 | [7] -0.124

SNRPD3 (UniProt P62318)
Chain of UniProt P62318 (P62318 whole entry, looked up): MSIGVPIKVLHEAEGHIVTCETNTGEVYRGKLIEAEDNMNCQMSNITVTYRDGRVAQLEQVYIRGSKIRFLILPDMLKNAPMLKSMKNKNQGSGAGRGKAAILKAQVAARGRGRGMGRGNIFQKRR
inactive: erlotinib -0.019 | [1] -0.02 | [2] -0.04 | [3] -0.038 | [4] 0.012 | [5] 0.079 | [6] -0.113 | [7] -0.076 | [8] 0.068 | [9] -0.012

STARD7 (UniProt Q9NQZ5)
Chain of UniProt Q9NQZ5 (Q9NQZ5 whole entry, looked up): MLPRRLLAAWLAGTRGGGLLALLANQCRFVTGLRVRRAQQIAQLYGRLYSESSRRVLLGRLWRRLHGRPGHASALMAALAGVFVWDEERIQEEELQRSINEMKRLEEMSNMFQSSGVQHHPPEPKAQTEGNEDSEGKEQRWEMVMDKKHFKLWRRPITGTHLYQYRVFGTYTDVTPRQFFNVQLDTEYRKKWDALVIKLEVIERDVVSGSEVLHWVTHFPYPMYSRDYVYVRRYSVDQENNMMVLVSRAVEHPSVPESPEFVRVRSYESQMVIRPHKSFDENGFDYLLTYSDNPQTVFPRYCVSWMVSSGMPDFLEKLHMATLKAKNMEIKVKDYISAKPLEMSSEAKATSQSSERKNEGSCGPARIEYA
inactive: erlotinib -0.021 | [1] 0.084 | [2] 0.024 | [3] 0.086 | [4] 0.031 | [5] 0.009 | [6] 0.017 | [7] 0.067 | [8] 0.006 | [9] -0.029

TANGO6 (UniProt Q9C0B7)
Chain of UniProt Q9C0B7 (Q9C0B7 whole entry, looked up): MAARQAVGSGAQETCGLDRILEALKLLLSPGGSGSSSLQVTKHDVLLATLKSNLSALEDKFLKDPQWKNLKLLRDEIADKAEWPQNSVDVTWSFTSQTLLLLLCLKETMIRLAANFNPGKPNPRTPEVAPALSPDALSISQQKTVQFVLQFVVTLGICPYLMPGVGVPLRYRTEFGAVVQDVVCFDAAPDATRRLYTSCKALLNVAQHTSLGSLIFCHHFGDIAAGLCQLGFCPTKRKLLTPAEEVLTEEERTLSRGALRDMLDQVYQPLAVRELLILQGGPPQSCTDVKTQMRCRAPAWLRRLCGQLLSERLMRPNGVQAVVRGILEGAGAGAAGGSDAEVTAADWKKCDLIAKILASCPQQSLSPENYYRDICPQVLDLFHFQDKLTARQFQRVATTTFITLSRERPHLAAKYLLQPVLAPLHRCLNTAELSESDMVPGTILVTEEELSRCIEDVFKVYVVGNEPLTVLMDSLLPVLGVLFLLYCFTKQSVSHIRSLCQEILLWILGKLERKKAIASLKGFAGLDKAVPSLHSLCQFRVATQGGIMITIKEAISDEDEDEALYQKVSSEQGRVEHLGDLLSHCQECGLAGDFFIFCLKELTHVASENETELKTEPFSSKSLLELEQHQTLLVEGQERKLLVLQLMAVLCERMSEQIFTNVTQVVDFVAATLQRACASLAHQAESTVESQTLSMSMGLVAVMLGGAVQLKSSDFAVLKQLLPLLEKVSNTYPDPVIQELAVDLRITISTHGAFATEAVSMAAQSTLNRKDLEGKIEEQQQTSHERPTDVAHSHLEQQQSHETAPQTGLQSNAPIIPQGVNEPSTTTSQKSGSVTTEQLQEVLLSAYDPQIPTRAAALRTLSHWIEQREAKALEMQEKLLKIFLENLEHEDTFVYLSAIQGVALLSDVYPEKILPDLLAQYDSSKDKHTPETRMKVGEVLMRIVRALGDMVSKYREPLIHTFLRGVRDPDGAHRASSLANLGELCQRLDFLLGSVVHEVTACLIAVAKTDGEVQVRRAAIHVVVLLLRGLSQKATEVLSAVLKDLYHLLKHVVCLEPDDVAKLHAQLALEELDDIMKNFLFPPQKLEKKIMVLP
inactive: erlotinib 0.208 | [1] 0.032 | [2] -0.003 | [3] -0.026 | [4] -0.001 | [5] 0.057 | [6] 0.025 | [7] -0.056 | [8] -0.026 | [9] 0

TMBIM6 isoform 2 (UniProt P55061)
Chain of UniProt P55061 (P55061 whole entry, looked up): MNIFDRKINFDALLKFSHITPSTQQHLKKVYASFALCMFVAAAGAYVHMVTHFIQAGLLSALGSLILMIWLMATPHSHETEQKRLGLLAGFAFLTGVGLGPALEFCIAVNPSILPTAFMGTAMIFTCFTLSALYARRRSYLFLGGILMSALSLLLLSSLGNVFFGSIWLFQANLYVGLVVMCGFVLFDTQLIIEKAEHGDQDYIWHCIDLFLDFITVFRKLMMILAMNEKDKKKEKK
inactive: erlotinib -0.019 | [1] 0.029 | [2] 0.051 | [3] -0.062 | [4] 0.067 | [5] 0.076 | [6] 0.019 | [7] -0.07 | [8] 0.026 | [9] -0.01

SURF1 (UniProt Q15526)
Chain of UniProt Q15526 (Q15526 whole entry, looked up): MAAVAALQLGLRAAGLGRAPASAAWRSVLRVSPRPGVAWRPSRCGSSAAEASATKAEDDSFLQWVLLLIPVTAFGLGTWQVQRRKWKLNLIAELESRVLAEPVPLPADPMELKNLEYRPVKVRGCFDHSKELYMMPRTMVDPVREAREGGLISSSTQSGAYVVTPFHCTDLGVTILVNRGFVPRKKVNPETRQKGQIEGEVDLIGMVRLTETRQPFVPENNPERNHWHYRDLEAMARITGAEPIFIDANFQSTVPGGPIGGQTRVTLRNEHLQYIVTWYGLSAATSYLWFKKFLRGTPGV
inactive: erlotinib 0.021 | [1] -0.036 | [2] 0.051 | [3] -0.026 | [4] -0.045 | [5] 0.055 | [6] 0.056 | [7] 0.017 | [8] -0.141 | [9] 0

SLC30A10 (UniProt Q6XR72)
inactive: erlotinib 0.033 | [1] 0.068 | [2] -0.06 | [3] 0.001 | [4] 0.077 | [5] 0.008 | [6] 0.025 | [7] -0.003 | [8] -0.054 | [9] 0.115

SP1 (UniProt P08047)
inactive: erlotinib -0.055 | [1] -0.03 | [2] -0.046 | [3] 0.043 | [4] 0.006 | [5] 0.01 | [6] 0.001 | [7] -0.031 | [8] 0.047 | [9] -0.019

TECR (UniProt Q9NZ01)
inactive: erlotinib -0.02 | [1] 0.042 | [2] 0.036 | [3] -0.059 | [4] 0.018 | [5] 0.024 | [6] 0.067 | [7] -0.059 | [8] 0.072 | [9] 0.045

SLC25A4 (UniProt P12235)
Chain of UniProt P12235 (P12235 whole entry, looked up): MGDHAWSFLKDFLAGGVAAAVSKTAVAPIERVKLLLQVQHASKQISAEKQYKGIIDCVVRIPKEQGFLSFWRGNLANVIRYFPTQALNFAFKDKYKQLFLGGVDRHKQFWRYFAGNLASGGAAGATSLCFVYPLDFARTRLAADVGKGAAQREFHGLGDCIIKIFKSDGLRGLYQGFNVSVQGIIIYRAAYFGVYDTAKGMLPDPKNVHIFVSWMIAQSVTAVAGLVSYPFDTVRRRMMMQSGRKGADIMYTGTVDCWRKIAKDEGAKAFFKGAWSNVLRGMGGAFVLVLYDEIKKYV
inactive: erlotinib 0.007 | [1] -0.016 | [2] 0.035 | [3] -0.009 | [4] -0.004 | [5] 0.042 | [6] 0.045 | [7] -0.076 | [8] -0.019 | [9] 0.021

TFRC (UniProt P02786)
inactive: erlotinib 0.002 | [1] 0.017 | [2] 0.022 | [3] 0.006 | [4] 0.037 | [5] 0.027 | [6] 0.023 | [7] -0.011 | [8] 0.006 | [9] 0.055

STARD3NL (UniProt O95772)
Chain of UniProt O95772 (O95772 whole entry, looked up): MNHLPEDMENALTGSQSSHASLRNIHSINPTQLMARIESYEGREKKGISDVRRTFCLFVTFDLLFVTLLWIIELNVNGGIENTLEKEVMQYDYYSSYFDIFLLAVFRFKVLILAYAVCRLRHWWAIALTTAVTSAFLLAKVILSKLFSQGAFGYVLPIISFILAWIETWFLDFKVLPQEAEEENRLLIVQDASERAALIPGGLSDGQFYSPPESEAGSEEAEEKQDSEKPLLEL
inactive: erlotinib 0.004 | [1] -0.107 | [2] -0.004 | [3] -0.003 | [4] 0.169 | [5] 0.048 | [6] 0.11 | [7] 0.103 | [8] -0.013 | [9] 0.015

SLC7A6 (UniProt Q92536)
inactive: erlotinib -0.051 | [1] 0.232 | [2] -0.161 | [3] 0.026 | [4] -0.001 | [5] 0.034 | [6] 0.008 | [7] -0.033 | [8] -0.004 | [9] 0.135

SLC27A1 (UniProt Q6PCB7)
Chain of UniProt Q6PCB7 (Q6PCB7 whole entry, looked up): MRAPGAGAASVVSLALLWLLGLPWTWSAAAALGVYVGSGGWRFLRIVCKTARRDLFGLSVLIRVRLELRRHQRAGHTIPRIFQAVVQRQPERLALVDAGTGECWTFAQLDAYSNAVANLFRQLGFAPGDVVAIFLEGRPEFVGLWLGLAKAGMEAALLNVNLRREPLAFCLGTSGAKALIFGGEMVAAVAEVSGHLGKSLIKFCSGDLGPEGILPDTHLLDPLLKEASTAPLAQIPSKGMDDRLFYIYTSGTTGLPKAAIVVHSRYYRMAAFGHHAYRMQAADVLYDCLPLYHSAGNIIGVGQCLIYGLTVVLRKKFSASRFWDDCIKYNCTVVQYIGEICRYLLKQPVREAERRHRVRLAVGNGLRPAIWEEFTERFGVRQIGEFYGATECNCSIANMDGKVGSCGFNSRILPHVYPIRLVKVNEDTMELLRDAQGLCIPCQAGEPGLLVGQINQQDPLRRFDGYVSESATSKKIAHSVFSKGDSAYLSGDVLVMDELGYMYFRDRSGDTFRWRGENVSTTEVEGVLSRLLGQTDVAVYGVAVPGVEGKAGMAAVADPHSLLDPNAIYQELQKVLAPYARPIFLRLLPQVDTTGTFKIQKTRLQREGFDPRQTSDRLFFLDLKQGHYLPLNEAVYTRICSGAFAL
inactive: erlotinib -0.003 | [1] -0.053 | [2] 0.055 | [3] -0.008 | [4] 0.061 | [5] 0 | [6] 0.016 | [7] 0.012 | [9] -0.064
active: [8] -0.411

SLC35A1 (UniProt P78382)
inactive: erlotinib 0.014 | [1] -0.126 | [2] 0.05 | [3] -0.008 | [4] 0.082 | [5] -0.017 | [6] -0.043 | [7] -0.061 | [8] -0.052 | [9] 0.077

SMPD4 isoform 4 (UniProt Q9NXE4)
Chain of UniProt Q9NXE4 (Q9NXE4 whole entry, looked up): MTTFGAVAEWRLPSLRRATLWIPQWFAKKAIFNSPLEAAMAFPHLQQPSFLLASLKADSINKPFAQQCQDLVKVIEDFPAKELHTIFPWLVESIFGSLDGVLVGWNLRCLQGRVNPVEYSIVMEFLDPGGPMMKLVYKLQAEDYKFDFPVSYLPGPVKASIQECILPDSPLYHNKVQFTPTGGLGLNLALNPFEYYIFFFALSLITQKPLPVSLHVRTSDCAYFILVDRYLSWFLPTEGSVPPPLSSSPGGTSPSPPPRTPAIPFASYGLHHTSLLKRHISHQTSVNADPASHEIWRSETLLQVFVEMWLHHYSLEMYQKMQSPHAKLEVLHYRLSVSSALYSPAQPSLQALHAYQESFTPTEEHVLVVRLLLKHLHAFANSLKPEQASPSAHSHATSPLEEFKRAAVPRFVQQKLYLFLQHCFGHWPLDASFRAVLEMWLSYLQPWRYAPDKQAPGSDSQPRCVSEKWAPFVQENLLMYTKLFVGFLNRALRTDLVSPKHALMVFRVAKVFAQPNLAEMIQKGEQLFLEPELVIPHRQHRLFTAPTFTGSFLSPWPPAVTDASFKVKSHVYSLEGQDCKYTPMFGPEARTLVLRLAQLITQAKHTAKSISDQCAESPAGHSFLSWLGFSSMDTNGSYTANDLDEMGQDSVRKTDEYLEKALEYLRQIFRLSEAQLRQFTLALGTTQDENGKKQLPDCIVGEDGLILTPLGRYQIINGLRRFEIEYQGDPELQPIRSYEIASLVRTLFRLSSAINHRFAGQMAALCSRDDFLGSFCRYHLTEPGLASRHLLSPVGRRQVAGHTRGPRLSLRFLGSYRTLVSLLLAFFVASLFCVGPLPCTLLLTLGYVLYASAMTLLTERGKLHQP
inactive: erlotinib 0.073 | [1] 0.064 | [2] -0.034 | [3] 0.005 | [4] 0.098 | [5] 0.158 | [6] -0.021 | [7] -0.076 | [8] 0.023 | [9] -0.011

TM9SF2 (UniProt Q99805)
inactive: erlotinib 0.012 | [1] 0.025 | [2] 0.037 | [3] -0.006 | [4] 0.027 | [5] -0.021 | [6] 0.04 | [7] 0.009 | [8] -0.04 | [9] 0.063

SMC5 (UniProt Q8IY18)
inactive: erlotinib -0.041 | [1] 0.091 | [2] -0.091 | [3] 0.04 | [4] 0.014 | [5] 0.005 | [6] -0.017 | [7] -0.141 | [8] 0.042 | [9] 0.116

SMARCAD1 isoform 2 (UniProt Q9H4L7)
inactive: erlotinib 0.089 | [1] 0.052 | [2] 0.071 | [3] 0.007 | [4] 0.05 | [5] -0.026 | [6] 0.025 | [7] 0.022 | [8] -0.02 | [9] -0.052

SLC38A2 (UniProt Q96QD8)
inactive: erlotinib -0.093 | [1] 0.075 | [2] 0.01 | [3] 0.003 | [4] -0.039 | [5] 0.093 | [6] 0.055 | [7] 0 | [8] -0.009 | [9] 0.048

SRSF9 (UniProt Q13242)
inactive: erlotinib -0.084 | [1] -0.4 | [3] 0.138 | [4] -0.211 | [5] 0.052 | [6] -0.087 | [7] -0.229
active: [2] -0.721

SNX5 (UniProt Q9Y5X3)
inactive: erlotinib 0.033 | [1] 0.09 | [2] 0.042 | [3] 0.022 | [4] 0.057 | [5] -0.024 | [6] -0.05 | [7] -0.038 | [8] 0.077 | [9] -0.009

SMAD9 (UniProt O15198)
inactive: erlotinib -0.001 | [1] 0.086 | [2] 0.101 | [3] -0.055 | [4] 0 | [5] -0.012 | [6] -0.111 | [7] -0.098 | [8] 0.113 | [9] -0.076

SORT1 (UniProt Q99523)
inactive: erlotinib 0.005 | [1] -0.024 | [2] 0.03 | [3] -0.012 | [4] 0.014 | [5] 0.034 | [6] 0.022 | [7] -0.018 | [8] -0.012 | [9] 0.06

SRRM2 (UniProt Q9UQ35)
inactive: erlotinib 0.067 | [1] 0.095 | [2] -0.136 | [3] 0.07 | [4] -0.123 | [5] 0.014 | [6] -0.044 | [7] -0.073 | [8] -0.061 | [9] -0.128

SNRNP27 (UniProt Q8WVK2)
inactive: erlotinib 0.026 | [1] -0.021 | [2] 0.052 | [3] 0.015 | [4] 0.015 | [5] 0.045 | [6] -0.165 | [7] -0.027 | [8] 0.061 | [9] 0.035

SPIRE1 (UniProt Q08AE8)
Chain of UniProt Q08AE8 (Q08AE8 whole entry, looked up): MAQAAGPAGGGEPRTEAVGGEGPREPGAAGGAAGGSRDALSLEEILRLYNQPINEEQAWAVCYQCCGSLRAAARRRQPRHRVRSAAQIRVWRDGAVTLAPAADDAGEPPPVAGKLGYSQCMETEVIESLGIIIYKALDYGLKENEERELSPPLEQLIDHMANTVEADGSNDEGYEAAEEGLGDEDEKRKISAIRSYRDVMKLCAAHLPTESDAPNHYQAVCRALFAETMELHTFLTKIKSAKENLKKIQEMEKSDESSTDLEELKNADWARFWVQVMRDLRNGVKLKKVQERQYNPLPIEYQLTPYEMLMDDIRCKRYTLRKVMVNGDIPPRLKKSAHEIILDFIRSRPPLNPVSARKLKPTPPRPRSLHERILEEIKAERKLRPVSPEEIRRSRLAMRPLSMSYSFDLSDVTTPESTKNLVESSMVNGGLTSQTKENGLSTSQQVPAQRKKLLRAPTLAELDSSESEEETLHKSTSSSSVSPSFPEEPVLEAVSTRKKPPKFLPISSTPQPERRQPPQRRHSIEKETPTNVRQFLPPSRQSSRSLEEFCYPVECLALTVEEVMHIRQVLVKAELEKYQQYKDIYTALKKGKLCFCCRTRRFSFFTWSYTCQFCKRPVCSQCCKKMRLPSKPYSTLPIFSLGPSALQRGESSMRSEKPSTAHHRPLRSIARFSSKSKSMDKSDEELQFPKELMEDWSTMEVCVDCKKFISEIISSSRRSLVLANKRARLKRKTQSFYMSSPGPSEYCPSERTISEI
inactive: erlotinib 0.16 | [1] -0.264 | [3] -0.119 | [4] 0.11 | [5] -0.034 | [6] 0.048 | [7] -0.063 | [8] 0.01 | [9] 0.145
active: [2] -0.466
